In the supplement of paper PMC6522484:
± gives the standard deviation of the averaged measurements.

Columns and labels:
[1] = test system: DLD1; assay: cell viability (CellTiter-Glo) relative to plate median (fraction of plate median); higher = more viable cells; conditions: 5 µM; treatment time 24 h; reporter: 7TFP
Summary of the method: (§1)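 Values are well luminescence normalised to the plate median, from either a firefly luciferase or a CellTiterGlo readout on parallel plates. The cells, colorectal cancer lines stably transduced with lentiviral 7TFP or TCF4/Wnt firefly luciferase reporters, were treated with library compounds at a final 5 µM for 24 h. The mean of two independent replicates is listed.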

[2] = test system: HCT116; assay: as above; conditions: 5 µM; treatment time 24 h; reporter: TCF4/Wnt
Summary of the method: as §1

[3] = test system: SW480; assay: as above; conditions: 5 µM; treatment time 24 h; reporter: 7TFP
Summary of the method: as §1

[4] = test system: DLD1; assay: TCF/Wnt firefly luciferase reporter signal relative to plate median (fraction of plate median); higher = higher Wnt reporter signal; conditions: 5 µM; treatment time 24 h; reporter: 7TFP
Summary of the method: as §1

[5] = test system: SW480; assay: as above; conditions: 5 µM; treatment time 24 h; reporter: 7TFP
Summary of the method: as §1

Compound	cell viability [1]	cell viability [2]	cell viability [3]	TCF/Wnt firefly luciferase reporter signal [4]	TCF/Wnt firefly luciferase reporter signal [5]
CC1(C)O[C@@H]2C[C@H]3[C@@H]4C[C@H](F)C5=CC(=O)CC[C@]5(C)[C@H]4[C@@H](O)C[C@]3(C)[C@]2(C(=O)CO)O1	1.01 ± 0.025	1.025 ± 0.0071	1.02 ± 0.047	0.949 ± 0.087	1.04 ± 0.073
CC1(C)CCC[C@]2(C)[C@@H]3[C@H]1[C@@H](O)[C@@]2(C)C[C@H]3O	1.005 ± 0.0071	0.991 ± 0.11	1.12 ± 0.014	0.981 ± 0.023	1.13 ± 0.014
C/C=C/c1ccc(OC)cc1	1.07 ± 0.021	0.987 ± 0.047	1.03 ± 0.062	0.925 ± 0.12	0.943 ± 0.0014
CCC[C@H](N[C@@H](C)C(=O)N1[C@H](C(=O)O)C[C@@H]2CCCC[C@@H]21)C(=O)OCC	1.03 ± 0.05	1.08 ± 0.035	0.961 ± 0.037	0.982 ± 0.025	1.08 ± 0.078
CO[C@@]12[C@H](COC(N)=O)C3=C(C(=O)C(C)=C(N)C3=O)N1C[C@@H]1N[C@@H]12	1.12 ± 0.057	1.01	1.25 ± 0.021	0.974 ± 0.094	0.843 ± 0.13
